Test results taken from PubChem BioAssay (NCI).
The panel holds about 83,000 compounds, 20% with a hit somewhere; the sample as a whole holds those more often.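 How to read the values: 0–100, growth inhibition (40 = 60% inhibited); 0, no net growth; -100 to 0, cell death (-40 = 40% of starting cells died; -100 = all dead).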 The source made the active and inactive calls. The calls were made as follows: active = growth percent below 10; inactive = the rest.

How the values were obtained:
Experiment in all cases: NCI-60 one-dose screen, 48 h (100 = growth as untreated, 0 = no growth, -100 = all killed)
HT29 colon = settings: 10 µM unless noted
SNB-75 CNS = settings: 10 µM unless noted
SNB-19 CNS = settings: 10 µM unless noted
U251 CNS = settings: 10 µM unless noted
PC-3 prostate = settings: 10 µM unless noted
SK-MEL-5 melanoma = settings: 10 µM unless noted
UACC-62 melanoma = settings: 10 µM unless noted
LOX IMVI melanoma = settings: 10 µM unless noted
SK-MEL-28 melanoma = settings: 10 µM
SK-MEL-2 melanoma = settings: 10 µM unless noted

Measured: growth

Clc1ccc(Nc2nnc(-c3ccc4c(c3)OCO4)o2)cc1
inactive: HT29 colon 95% | SNB-75 CNS 121% | SNB-19 CNS 99% | U251 CNS 102% | PC-3 prostate 107% | SK-MEL-5 melanoma 104% | UACC-62 melanoma 88.9% | LOX IMVI melanoma 89.9% | SK-MEL-28 melanoma 114% | SK-MEL-2 melanoma 102%

COc1ccc(OC)c(/C=C/C(=O)c2c(C)nc3ccccc3c2/C=C/c2ccccc2)c1
inactive: HT29 colon 37.2% | SNB-75 CNS 59.2% | SNB-19 CNS 80.9% | U251 CNS 54.1% | PC-3 prostate 59.4% | SK-MEL-5 melanoma 82.9% | UACC-62 melanoma 50.1% | LOX IMVI melanoma 42.8% | SK-MEL-28 melanoma 95.1% | SK-MEL-2 melanoma 72.2%

CCOC(=O)c1sc(-c2ccc(OS(=O)(=O)c3ccc(Br)s3)c(C=O)c2)nc1C
active: HT29 colon -17.9% | SNB-75 CNS -5.48% | U251 CNS -4.79% | SK-MEL-5 melanoma -92.6% | LOX IMVI melanoma -54.5%
inactive: SNB-19 CNS 14.4% | PC-3 prostate 20.1% | UACC-62 melanoma 12.3% | SK-MEL-28 melanoma 55% | SK-MEL-2 melanoma 11.3%

CC1=C(CC(=O)c2cccc([N+](=O)[O-])c2)C(=O)c2ccccc2C1=O
inactive: HT29 colon 106% | SNB-19 CNS 13% | PC-3 prostate 42.8%
active: SNB-75 CNS -84.6% | U251 CNS -81% | SK-MEL-5 melanoma 4.78% | UACC-62 melanoma -50.8% | LOX IMVI melanoma -51.9% | SK-MEL-28 melanoma -89.9% | SK-MEL-2 melanoma -36.2%

Brc1ccc(Oc2ccc(Nc3ncnc4onc(-c5ccccc5)c34)cc2)cc1
inactive: HT29 colon 95.5% | SNB-75 CNS 86.7% | SNB-19 CNS 106% | U251 CNS 98.9% | PC-3 prostate 102% | SK-MEL-5 melanoma 92.6% | UACC-62 melanoma 88.6% | LOX IMVI melanoma 94.5% | SK-MEL-28 melanoma 97.2% | SK-MEL-2 melanoma 110%

O=C(NCCCN1CCC(N2CCCCC2)CC1)C1=Cc2cc(Br)ccc2OC1
inactive: HT29 colon 17.9% | SNB-75 CNS 44.7% | SNB-19 CNS 58.8% | U251 CNS 37% | PC-3 prostate 17.5% | SK-MEL-5 melanoma 68% | UACC-62 melanoma 53.6% | LOX IMVI melanoma 31.3% | SK-MEL-28 melanoma 80.9% | SK-MEL-2 melanoma 35.5%

Cc1sc2ncn(CC(=O)Nc3ccc(S(N)(=O)=O)cc3)c(=O)c2c1C
inactive: HT29 colon 107% | SNB-75 CNS 86.1% | SNB-19 CNS 98.5% | U251 CNS 100% | PC-3 prostate 101% | SK-MEL-5 melanoma 99.3% | UACC-62 melanoma 96.5% | LOX IMVI melanoma 99% | SK-MEL-28 melanoma 110% | SK-MEL-2 melanoma 106%

CC[C@]1(O)C[C@@H]2CN(CCc3c([nH]c4ccccc34)[C@@](C(=O)OC)(c3cc4c(cc3OC)N(C)[C@H]3[C@@](O)(C(=O)OC)[C@H](OC(C)=O)[C@]5(CC)C=CCN6CC[C@]43[C@@H]65)C2)C1
active: HT29 colon 8.06% | SNB-75 CNS 3.82% | SK-MEL-5 melanoma -54.6%
inactive: SNB-19 CNS 29.8% | U251 CNS 16.6% | PC-3 prostate 20% | UACC-62 melanoma 34.4% | LOX IMVI melanoma 15.3% | SK-MEL-28 melanoma 66% | SK-MEL-2 melanoma 39.8%

COc1cc(NC(=O)CCSc2nc3ccccc3c(=O)n2Cc2ccccc2)cc(OC)c1OC
inactive: HT29 colon 97.1% | SNB-75 CNS 55.7% | SNB-19 CNS 84.9% | U251 CNS 91.6% | PC-3 prostate 66.9% | SK-MEL-5 melanoma 87.4% | UACC-62 melanoma 64.8% | LOX IMVI melanoma 82% | SK-MEL-28 melanoma 102% | SK-MEL-2 melanoma 84.4%

COc1ccc(Cn2c(Br)c3c(c2Br)-c2nc(NC(=O)c4ccc(OC)cc4)sc2CC3)cc1
inactive: HT29 colon 84.8% | SNB-75 CNS 48.2% | SNB-19 CNS 80.1% | U251 CNS 67.8% | PC-3 prostate 71.5% | SK-MEL-5 melanoma 62.1% | UACC-62 melanoma 63.5% | LOX IMVI melanoma 80.3% | SK-MEL-28 melanoma 81.8% | SK-MEL-2 melanoma 83.8%

CC(C)c1ccc(S(=O)(=O)NC(=O)NC2CCCC2)cc1
inactive: HT29 colon 108% | SNB-75 CNS 101% | SNB-19 CNS 100% | U251 CNS 101% | PC-3 prostate 99.9% | SK-MEL-5 melanoma 101% | UACC-62 melanoma 94.7% | LOX IMVI melanoma 97.7% | SK-MEL-28 melanoma 103% | SK-MEL-2 melanoma 110%

COc1ccc(-c2nsc3c2NC(=O)CC3c2ccc3c(c2)OCCO3)cc1 (stereo not given)
active: HT29 colon -0.622%
inactive: SNB-75 CNS 35.1% | SNB-19 CNS 56.8% | U251 CNS 24.3% | PC-3 prostate 23.6% | SK-MEL-5 melanoma 27% | UACC-62 melanoma 32.2% | LOX IMVI melanoma 44.3% | SK-MEL-28 melanoma 43.1% | SK-MEL-2 melanoma 57.5%

CN(C)CCCNCc1ccc(-c2ccc(F)c(Cl)c2)o1
active: HT29 colon -30.6% | U251 CNS -29.8% | SK-MEL-5 melanoma 6.38% | LOX IMVI melanoma -90.1% | SK-MEL-28 melanoma -86.9% | SK-MEL-2 melanoma -14.8%
inactive: SNB-75 CNS 40.5% | SNB-19 CNS 73.6% | PC-3 prostate 38.7% | UACC-62 melanoma 20.1%

Cc1ccc2[nH]c(=O)cc(-n3nncc3Cn3c4ccccc4c4ccccc43)c2c1
inactive: HT29 colon 113% | SNB-75 CNS 81.2% | SNB-19 CNS 97.1% | U251 CNS 99.2% | PC-3 prostate 92.8% | SK-MEL-5 melanoma 94.5% | UACC-62 melanoma 94.9% | LOX IMVI melanoma 98.2% | SK-MEL-28 melanoma 108% | SK-MEL-2 melanoma 103%

CCOC(=O)c1cc2c(n1Cc1cccc(OC)c1)-c1oncc1CCC2
active: SNB-75 CNS 7.49% | SK-MEL-5 melanoma 1.56%
inactive: HT29 colon 10% | SNB-19 CNS 39.4% | U251 CNS 27.3% | PC-3 prostate 38.8% | UACC-62 melanoma 31% | LOX IMVI melanoma 33.7% | SK-MEL-28 melanoma 47.8% | SK-MEL-2 melanoma 36.9%

CCCCN1CCN(c2ccc3nc(-c4ccc5nc(-c6ccc(C(F)(F)F)cc6)[nH]c5c4)[nH]c3c2)CC1
active: HT29 colon -49.5% | SNB-75 CNS -93.6% | SNB-19 CNS -91.4% | U251 CNS -86.6% | PC-3 prostate -77% | UACC-62 melanoma -31.6% | LOX IMVI melanoma -89.5% | SK-MEL-28 melanoma -88.3% | SK-MEL-2 melanoma -47.5%
inactive: SK-MEL-5 melanoma 10.8%

c1ccc(CNc2nc(Nc3ccccc3)nc3ccccc23)cc1
inactive: HT29 colon 54.5% | SNB-19 CNS 47.3% | U251 CNS 29.6% | PC-3 prostate 19.5% | SK-MEL-5 melanoma 54.8% | UACC-62 melanoma 27.1% | LOX IMVI melanoma 59.6% | SK-MEL-2 melanoma 21.8%
active: SNB-75 CNS -6.23% | SK-MEL-28 melanoma -35.1%

Cc1ccc(C)c(-c2csc(Nc3ccc(C)c(C)c3)n2)c1
inactive: SNB-75 CNS 34% | SNB-19 CNS 84% | PC-3 prostate 63.9% | UACC-62 melanoma 49.2% | SK-MEL-2 melanoma 31.6%
active: HT29 colon 4.56% | U251 CNS 8.11% | SK-MEL-5 melanoma -92.3% | LOX IMVI melanoma -67.9% | SK-MEL-28 melanoma -93.3%

NNC(=O)CNC(=O)Nc1n[nH]c(=S)s1
inactive: HT29 colon 95.9% | SNB-75 CNS 92.1% | SNB-19 CNS 106% | U251 CNS 105% | PC-3 prostate 95.9% | SK-MEL-5 melanoma 105% | UACC-62 melanoma 104% | LOX IMVI melanoma 98.1% | SK-MEL-28 melanoma 106% | SK-MEL-2 melanoma 97.7%

COc1cccc2c(=O)c3c(sc12)c(NCCCNCCO)nc1ccccc13
active: HT29 colon -43.8%
inactive: SNB-75 CNS 17.2% | SNB-19 CNS 63.6% | U251 CNS 14.4% | PC-3 prostate 45% | SK-MEL-5 melanoma 72.6% | UACC-62 melanoma 77.4% | LOX IMVI melanoma 37.2% | SK-MEL-28 melanoma 81.9% | SK-MEL-2 melanoma 94.1%

O=C1/C(=C/c2ccc(O)cc2)COc2ccc(O)cc21
inactive: HT29 colon 98.3% | SNB-75 CNS 96.4% | SNB-19 CNS 99.9% | U251 CNS 80% | PC-3 prostate 94.3% | SK-MEL-5 melanoma 102% | UACC-62 melanoma 92.8% | LOX IMVI melanoma 70.1% | SK-MEL-28 melanoma 105% | SK-MEL-2 melanoma 114%

CCOC(=O)c1c2c(c(C)n1Cc1ccc(OC)cc1)-c1oncc1CC2
inactive: HT29 colon 89.1% | SNB-75 CNS 72.9% | SNB-19 CNS 81.8% | U251 CNS 86.3% | PC-3 prostate 99.6% | SK-MEL-5 melanoma 98.1% | UACC-62 melanoma 110% | LOX IMVI melanoma 76.6% | SK-MEL-28 melanoma 138% | SK-MEL-2 melanoma 120%

Nc1nc(-c2ccccc2Br)nn1-c1nc2ccccc2s1
inactive: HT29 colon 101% | SNB-75 CNS 96.7% | SNB-19 CNS 97.2% | U251 CNS 107% | PC-3 prostate 103% | SK-MEL-5 melanoma 104% | UACC-62 melanoma 96.6% | LOX IMVI melanoma 106% | SK-MEL-28 melanoma 103% | SK-MEL-2 melanoma 96.7%

COc1cc2nc(-c3cnc(N(C)C)nc3)nc(NC3CCN(Cc4ccccc4)CC3)c2cc1OC
inactive: SK-MEL-5 melanoma 10.6% | SK-MEL-2 melanoma 89.5%
active: HT29 colon -84.4% | SNB-75 CNS -96.7% | SNB-19 CNS -79.2% | U251 CNS -87.4% | PC-3 prostate -83.2% | UACC-62 melanoma -94.5% | LOX IMVI melanoma -91.9% | SK-MEL-28 melanoma -78.7%

O=c1oc2ccc(I)cc2c(=O)n1-c1ccc(Cl)cc1F
inactive: HT29 colon 63.6% | SNB-19 CNS 20.8% | LOX IMVI melanoma 13% | SK-MEL-28 melanoma 10.9%
active: SNB-75 CNS -12.3% | U251 CNS 0.686% | PC-3 prostate -0.803% | SK-MEL-5 melanoma -87.2% | UACC-62 melanoma -15.8% | SK-MEL-2 melanoma -28.6%

CCN(CC)CCNC(=O)C(Cl)=C1C(Cl)=C(Cl)C(Cl)=C1Cl
inactive: HT29 colon 41.3% | SNB-75 CNS 48.4% | SNB-19 CNS 85.5% | U251 CNS 40.8% | PC-3 prostate 56.2% | SK-MEL-5 melanoma 47% | UACC-62 melanoma 55.1% | LOX IMVI melanoma 22.6% | SK-MEL-28 melanoma 72.7% | SK-MEL-2 melanoma 47.6%

CC1=C(C(=O)OCC2CCN(C(=O)OC(C)(C)C)CC2)[C@H](c2cccc(C#N)c2)C2=C(CC(C)(C)CC2=O)N1
inactive: HT29 colon 30.9% | SNB-75 CNS 62.5% | SNB-19 CNS 51.7% | U251 CNS 47.6% | PC-3 prostate 59.4% | SK-MEL-5 melanoma 20.5% | UACC-62 melanoma 43.5% | LOX IMVI melanoma 15.2% | SK-MEL-28 melanoma 68.4% | SK-MEL-2 melanoma 75.3%

O=C1NC(=S)NC(=O)C1=Cc1cn(Cc2cn(Cc3cccc4ccccc34)nn2)c2ccccc12
inactive: HT29 colon 114% | SNB-75 CNS 79.4% | SNB-19 CNS 97.9% | U251 CNS 102% | PC-3 prostate 93.9% | SK-MEL-5 melanoma 93.9% | UACC-62 melanoma 88.3% | LOX IMVI melanoma 91.1% | SK-MEL-28 melanoma 103% | SK-MEL-2 melanoma 114%
